Reference: PubChem BioAssay AID1159580 (chemical genetic matrix, 2015)
Where “and” joins values, the source holds several entries; their conditions need not be identical. Identical values can stand only once. Among all 5,500 compounds or so, about 2,000 (36%) were called active. Not shown: some 18% with an inconclusive outcome. Rule as the data show it: active = normalized growth mostly below about 0.91 (no sharp cut-off); inconclusive = no clear call, values can overlap the other calls; inactive = mostly above about 0.92. This is one part of the list.

Experiment: chemical genetic growth profiling, strain panel (AID 1159580);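 also: tested at 20 µM; growth read once vehicle control cultures reached saturation at 30 °C; 1 = growth at the plate median or of vehicle wells; lower values mean less growth of the strain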
Conditions: S. cerevisiae deletion strains, growth OD

Measured: normalized growth

C[CH2][Hg][S]c1ccccc1C(=O)O
active: locus YAL013W, strain DEP1, stronger effect = lower value 0.0571 | locus YAL021C, strain ccr4, stronger effect = lower value 0.0644 | locus YAL026C, strain drs2, stronger effect = lower value 0.0601 | locus YAL030W, strain snc1, stronger effect = lower value 0.0549 | locus YBL061C, strain skt5, stronger effect = lower value 0.0584 | locus YBR009C, strain hhf1, stronger effect = lower value 0.0625 | locus YBR021W, strain FUR4, stronger effect = lower value 0.0826 | locus YBR023C, strain chs3, stronger effect = lower value 0.0607 | locus YBR171W, strain sec66, stronger effect = lower value 0.0719 | locus YBR229C, strain ROT2, stronger effect = lower value 0.0466 | locus YBR231C, strain swc5, stronger effect = lower value 0.0602 | locus YBR279W, strain paf1, stronger effect = lower value 0.0565 | locus YCL011C, strain gbp2, stronger effect = lower value 0.0545 | locus YCL016C, strain dcc1, stronger effect = lower value 0.0628 | locus YCL029C, strain bik1, stronger effect = lower value 0.0644 | locus YCL061C, strain MRC1, stronger effect = lower value 0.0624 | locus YCL069W, strain vba3, stronger effect = lower value 0.0582 | locus YCR088W, strain abp1, stronger effect = lower value 0.0571 | locus YDL005C, strain med2, stronger effect = lower value 0.0718 | locus YDL035C, strain GPR1, stronger effect = lower value 0.0506 | locus YDL040C, strain nat1, stronger effect = lower value 0.0559 | locus YDL074C, strain BRE1, stronger effect = lower value 0.0797 | locus YDL101C, strain DUN1, stronger effect = lower value 0.0547 | locus YDL134C, strain PPH21, stronger effect = lower value 0.0487 | locus YDL185W, strain tfp1, stronger effect = lower value 0.056 | locus YDL192W, strain arf1, stronger effect = lower value 0.0586 | locus YDR001C, strain nth1, stronger effect = lower value 0.0548 | locus YDR069C, strain doa4, stronger effect = lower value 0.0614 | locus YDR101C, strain arx1, stronger effect = lower value 0.0572 | locus YDR137W, strain rgp1, stronger effect = lower value 0.0826 | locus YDR150W, strain NUM1, stronger effect = lower value 0.058 | locus YDR159W, strain sac3, stronger effect = lower value 0.0891 | locus YDR162C, strain NBP2, stronger effect = lower value 0.0541 | locus YDR195W, strain ref2 0.117 | locus YDR297W, strain sur2, stronger effect = lower value 0.0559 | locus YDR318W, strain mcm21, stronger effect = lower value 0.0596 | locus YDR334W, strain swr1, stronger effect = lower value 0.06 | locus YDR335W, strain msn5, stronger effect = lower value 0.0577 | locus YDR388W, stronger effect = lower value 0.0549 | locus YDR392W, strain spt3, stronger effect = lower value 0.0928 | locus YDR502C, strain sam2, stronger effect = lower value 0.0576 | locus YEL003W, strain gim4, stronger effect = lower value 0.0526 | locus YEL037C, strain rad23, stronger effect = lower value 0.0545 | locus YEL061C, strain CIN8 (second series), stronger effect = lower value 0.058 | locus YEL061C, strain CIN8, stronger effect = lower value 0.0473 | locus YER015W, strain faa2, stronger effect = lower value 0.0585 | locus YER016W, strain bim1, stronger effect = lower value 0.059 | locus YER110C, stronger effect = lower value 0.0716 | locus YER111C, strain swi4, stronger effect = lower value 0.0734 | locus YER155C, strain BEM2 (second series), stronger effect = lower value 0.0849 | locus YER155C, strain BEM2, stronger effect = lower value 0.0624 | locus YER167W, strain BCK2, stronger effect = lower value 0.0502 | locus YFR010W, strain ubp6, stronger effect = lower value 0.0647 | locus YGL078C, strain dbp3, stronger effect = lower value 0.0538 | locus YGL086W, strain mad1, stronger effect = lower value 0.0535 | locus YGL167C, strain pmr1, stronger effect = lower value 0.0714 | locus YGL173C, strain kem1, stronger effect = lower value 0.0663 | locus YGL227W, strain vid30, stronger effect = lower value 0.059 | locus YGL240W, strain doc1, stronger effect = lower value 0.0734 | locus YGL248W, strain PDE1, stronger effect = lower value 0.0448 | locus YGL253W, strain hxk2, stronger effect = lower value 0.0514 | locus YGR078C, strain PAC10, stronger effect = lower value 0.0492 | locus YGR135W, strain pre9, stronger effect = lower value 0.0647 | locus YGR229C, strain SMI1, stronger effect = lower value 0.0574 | locus YGR252W, strain gcn5, stronger effect = lower value 0.152 | locus YHR013C, strain ard1, stronger effect = lower value 0.106 | locus YHR027C, strain rpn1, stronger effect = lower value 0.0612 | locus YHR030C, strain SLT2, stronger effect = lower value 0.0498 and 0.113 | locus YHR079C, strain IRE1 (second series), stronger effect = lower value 0.0541 | locus YHR079C, strain IRE1, stronger effect = lower value 0.123 | locus YHR094C, strain hxt1, stronger effect = lower value 0.0545 | locus YHR129C, strain ARP1, stronger effect = lower value 0.0546 | locus YHR142W, strain chs7, stronger effect = lower value 0.0696 | locus YHR200W, strain rpn10, stronger effect = lower value 0.057 | locus YIL066C, strain RNR3, stronger effect = lower value 0.0505 | locus YIL073C, strain SPO22, stronger effect = lower value 0.103 | locus YIL125W, strain kgd1, stronger effect = lower value 0.0543 | locus YIR030C, strain dcg1, stronger effect = lower value 0.0568 | locus YJL092W, strain hpr5, stronger effect = lower value 0.0555 | locus YJL095W, strain BCK1 (second series), stronger effect = lower value 0.0563 | locus YJL095W, strain BCK1, stronger effect = lower value 0.0505 and 0.109 | locus YJL115W, strain asf1, stronger effect = lower value 0.0695 | locus YJL129C, strain trk1, stronger effect = lower value 0.0829 | locus YJL134W, strain LCB3, stronger effect = lower value 0.0483 | locus YJL154C, strain vps35, stronger effect = lower value 0.0588 | locus YJL164C, strain tpk1, stronger effect = lower value 0.0629 | locus YJL166W, strain qcr8, stronger effect = lower value 0.0596 | locus YJL168C, strain set2, stronger effect = lower value 0.0562 | locus YJL187C, strain SWE1 (second series), stronger effect = lower value 0.0465 | locus YJL187C, strain SWE1, stronger effect = lower value 0.0547 | locus YJR043C, strain POL32, stronger effect = lower value 0.0607 | locus YJR066W, strain TOR1, stronger effect = lower value -0.000335
